Experimental data: PubChem BioAssay AID1159580 (chemical genetic matrix, 2015)
In all, about 5,500 compounds went through this assay and about 2,000 (36%) were called active. About 18% were inconclusive and are not listed. No stated cut-off is given here; in the data, active means normalized growth mostly below about 0.91 (no sharp cut-off); inconclusive means no clear call, values can overlap the other calls; inactive means mostly above about 0.92. This is one part of the list.

Experiment: chemical genetic growth profiling, strain panel (AID 1159580);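 further: tested at 20 µM; growth read once vehicle control cultures reached saturation at 30 °C; 1 = growth at the plate median or of vehicle wells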
Conditions: S. cerevisiae deletion strains, growth OD

Measured: normalized growth

N#Cc1c(Cl)c(Cl)c(Cl)c(Cl)c1C#N
active: locus YAR019C, strain CDC15, stronger effect = lower value 0.625 | locus YBL105C, strain PKC1, stronger effect = lower value 0.734 | locus YBR135W, strain CKS1, stronger effect = lower value 0.721 | locus YBR136W, strain MEC1, stronger effect = lower value 0.716 | locus YBR160W, strain CDC28, stronger effect = lower value 0.726 | locus YDL017W, strain CDC7, stronger effect = lower value 0.722 | locus YDL028C, strain MPS1, stronger effect = lower value 0.488 | locus YDL101C, strain DUN1, stronger effect = lower value 0.789 | locus YDL108W, strain KIN28, stronger effect = lower value 0.707 | locus YDL132W, strain cdc53, stronger effect = lower value 0.588 | locus YDL214C, strain PRR2, stronger effect = lower value 0.392 | locus YDR052C, strain DBF4, stronger effect = lower value 0.77 | locus YDR054C, strain cdc34, stronger effect = lower value 0.235 | locus YDR226W, strain ADK1, stronger effect = lower value 0.693 | locus YDR477W, strain SNF1, stronger effect = lower value 0.283 | locus YER123W, strain YCK3, stronger effect = lower value 0.169 | locus YER133W, strain GLC7, stronger effect = lower value 0.227 | locus YFL009W, strain cdc4, stronger effect = lower value 0.685 | locus YFL029C, strain CAK1, stronger effect = lower value 0.639 | locus YFR003C, strain YPI1, stronger effect = lower value 0.634 | locus YFR019W, strain FAB1, stronger effect = lower value 0.315 | locus YFR028C, strain CDC14, stronger effect = lower value 0.66 | locus YGR040W, strain KSS1, stronger effect = lower value 0.352 | locus YGR052W, strain FMP48, stronger effect = lower value 0.382 | locus YGR092W, strain DBF2, stronger effect = lower value 0.135 | locus YHR030C, strain SLT2, stronger effect = lower value 0.23 | locus YHR079C, strain IRE1, stronger effect = lower value 0.17 | locus YHR082C, strain KSP1, stronger effect = lower value 0.412 | locus YHR205W, strain SCH9, stronger effect = lower value 0.071 | locus YIL147C, strain SLN1, stronger effect = lower value 0.555 | locus YJL095W, strain BCK1, stronger effect = lower value 0.284 | locus YJL157C, strain FAR1, stronger effect = lower value 0.318 | locus YJR016C, strain ILV3, stronger effect = lower value 0.587 | locus YJR066W, strain TOR1 (second series), stronger effect = lower value 0.459 | locus YJR066W, strain TOR1, stronger effect = lower value 0.376 | locus YKL048C, strain ELM1, stronger effect = lower value 0.282 | locus YKL067W, strain YNK1, stronger effect = lower value 0.359 | locus YKL101W, strain HSL1, stronger effect = lower value 0.346 | locus YKL193C, strain SDS22, stronger effect = lower value 0.66 | locus YKL203C, strain TOR2, stronger effect = lower value 0.37 | locus YLR113W, strain HOG1, stronger effect = lower value 0.302 | locus YLR133W, strain CKI1, stronger effect = lower value 0.238 | locus YLR403W, strain SFP1, stronger effect = lower value 0.109 | locus YML070W, strain DAK1, stronger effect = lower value 0.291 | locus YMR001C, strain CDC5, stronger effect = lower value 0.673 | locus YMR205C, strain PFK2 (second series), stronger effect = lower value 0.159 | locus YMR277W, strain FCP1, stronger effect = lower value 0.594 | locus YNL006W, strain LST8, stronger effect = lower value 0.574 | locus YNL020C, strain ARK1, stronger effect = lower value 0.191 | locus YNL161W, strain CBK1, stronger effect = lower value 0.704 | locus YNL183C, strain NPR1, stronger effect = lower value 0.241 | locus YNL207W, strain RIO2, stronger effect = lower value 0.666 | locus YNL222W, strain SSU72, stronger effect = lower value 0.653 | locus YNL307C, strain MCK1 (second series), stronger effect = lower value 0.162 | locus YOL078W, strain AVO1, stronger effect = lower value 0.652 | locus YOL136C, strain PFK27, stronger effect = lower value 0.26 | locus YOR061W, strain CKA2, stronger effect = lower value 0.141 | locus YOR119C, strain RIO1, stronger effect = lower value 0.37 | locus YOR231W, strain MKK1, stronger effect = lower value 0.285 | locus YOR329C, strain SCD5, stronger effect = lower value 0.701 | locus YPL031C, strain PHO85, stronger effect = lower value 0.219 | locus YPL153C, strain RAD53, stronger effect = lower value 0.158 | locus YPL204W, strain HRR25, stronger effect = lower value 0.214 | locus YPL209C, strain IPL1, stronger effect = lower value 0.711 | locus YPL256C, strain CLN2, stronger effect = lower value 0.492 | locus YPR025C, strain CCL1, stronger effect = lower value 0.728 | locus YPR106W, strain ISR1, stronger effect = lower value 0.851 | locus YPR111W, strain DBF20, stronger effect = lower value 0.756 | strain NNK1, stronger effect = lower value 0.747 | strain TSCII, stronger effect = lower value 0.661
